Data taken from PubChem BioAssay (NCATS).
“And” between values parts separate entries of the source, which are not always exact repeats. Equal values may be shown once. Results filed as inconclusive are left out. The source holds several records for some structures; these can differ, active in one and inactive in another. The source made the active and inactive calls. The call rests on the fitted dose curve; in most records, active means well fitted inhibition curve with a large enough effect; inconclusive means small, poorly fitted or top-dose-only effect; inactive means flat fitted curve, though single readings scatter.

Assay: qHTS for Inhibitors of Plasmodium falciparum (7G8) proliferation (AID 504316); further: nearly all actives have a fitted effect of over 65% in size;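 on activity change, negative = inhibition: 0% = DMSO vehicle and -100% = 0.29 µM artemisinin full kill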
Settings: P. falciparum 7G8 in erythrocytes, SYBR Green DNA, 72 h; series mostly up to 6.7 µM; activity change, negative = inhibition: at the top concentration
Procedure, shortened: (§1)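 Parasite growth measured as SYBR Green DNA fluorescence (ex 485, em 535 nm) after overnight lysis following 72 h culture at 37 °C, 0.3% parasitemia, 2.5% hematocrit. Values normalized against DMSO and 0.29 uM artemisinin controls, with plate-stack correction.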
Potency means the concentration at half of the fitted maximal effect.

Row | Compound | activity change, negative = inhibition | Potency
1 | C=C(C(C)=O)C(O)c1ccc(Cl)cc1 (stereo not given) | -7.82% (inactive) | 
2 | COc1ccc(COC(=O)NN=C2C[C@@H](O)[C@@H](O)[C@@H]3[C@H]4C(=O)N(Cc5ccc6c(c5)OCO6)C(=O)[C@@H]4CC[C@H]23)cc1 | -18.6% (inactive) | 
3 | COC[C@H]1O[C@@H](c2c(OC)cc(OC)cc2OC)[C@H](OC)[C@@H](OC)[C@H]1OC | 1.01% (inactive) | 
4 | CC(=O)OC[C@H]1O[C@@H](ON=C(C)CCN2CCCCc3nc(C)c(C)cc32)[C@H](OC(C)=O)[C@@H](OC(C)=O)[C@H]1OC(C)=O | 0.565% (inactive) | 
5 | COC(=O)N1C2CC3(C)CC(=O)CC1(C)C3c1ccccc12 (stereo not given) |  | inactive
6 | C=CCOC(=O)N[C@@H](Cc1ccccc1)C(C(=O)OC)=C(C)NCc1ccccc1 | 7.74% (inactive) | 
7 | CCC=CCCC(OC(=O)c1ccc(Br)cc1)C1=CCCCC1=O (stereo not given) | -9.5% (inactive) | 
8 | COC(=O)CC=C[C@@H](C)[C@H](NC(=O)OC)c1ccccc1Br | 0.645% (inactive) | 
9 | CC(C)(C)Nc1oc(-c2ccccc2)nc1-c1ccc(C(F)(F)F)cc1 | -15.2% (inactive) | 
10 | COc1cc2c(cc1OC)[C@@H]1O[C@](c3ccsc3)(C2)Oc2cc(-c3ccccc3)oc(=O)c21 |  | 1.9 µM (active) and inactive
11 | COC(=O)C(Cc1cc(Br)c(OC)c(Br)c1O)=NO | 0.649% (inactive) | 
12 | CC(C)=NOCc1ccc(-c2cn([C@@H]3COC[C@@H]3O)nn2)cc1 | -5.44% (inactive) | 
13 | COC(=O)[C@@H]1[C@@H](c2ccccc2)NC(=O)N(Cc2ccccc2)[C@@H]1C | 0.299% (inactive) | 
14 | CCCCc1nc2c(c3c1C[C@H](C)OC3)CN(C(=O)Cc1cccs1)CC2 |  | inactive
15 | CN1c2ccccc2[C@@]2(O)C(=O)[C@@]1(C)[C@@H]1CCC=C[C@H]12 | 3.45% (inactive) | 
16 | CC=CCCN1C=C(C(=O)OCC)C(c2ccccc2)NC1=O (stereo not given) | 3.37% (inactive) | 
17 | CCOC(=O)CN1C(=O)NC(CCc2ccccc2)C(C(C)=O)=C1C (stereo not given) | -8.92% (inactive) | 
18 | CC1(OC(=O)C2CCCC2)C(=O)C=C2C=C(c3ccsc3)N(c3cccc(C#N)c3)C=C2C1=O (stereo not given) | -4.14% (inactive) | 
19 | CO[C@@H]1c2cc(F)ccc2C(=CCCOC(=O)CC=Cc2ccccc2)[C@H]1C | 0.706% (inactive) | 
20 | CC12C=C(C=Cc3ccc(Br)cc3)C(C)(C1)C(c1ccc(Br)cc1)CC2=O (stereo not given) |  | 1.69 µM (active)

Row | Compound | activity change, negative = inhibition | Potency
21 | CC(=O)N1C(=O)NC(C)=C(C#N)C1c1ccccc1 (stereo not given) | 2.85% (inactive) | 
22 | C#CCNC(=O)[C@H]1C=C(OC)C(=O)C[C@H]2c3ccccc3C[C@]12C | -0.921% (inactive) | 
23 | CCN1C(=NCCCOC(C)C)N[C@H](c2ccccc2)[C@H](C(=O)OC)[C@H]1C | 3.45% (inactive) | 
24 | COc1ccc(-c2nc3c(c4c2C[C@H](c2ccccc2)OC4)CN(S(=O)(=O)c2ccc(C)cc2)CC3)c(C)c1 |  | 1.69 µM (active) and 1.9 µM (active)
25 | C=C(C(C)=O)C(O)c1cccc(OC)c1 (stereo not given) | 1.44% (inactive) | 
26 | CC(CCC(=O)OC[C@H]1O[C@H](C#Cc2ccccc2)C=C[C@H]1Oc1ccc(C)cc1)=NOC[C@@H](O)[C@H]1O[C@@H]2OC(C)(C)O[C@H]2[C@@H]1O | -15.2% (inactive) | 
27 | CC(C)CON=C1C[C@@H](O)[C@@H](O)[C@@H]2[C@H]3C(=O)N(C4CCCCC4)C(=O)[C@@H]3CC[C@@H]12 | -1.48% (inactive) | 
28 | CC(C)(C)c1nc(-c2ccccc2)oc1Nc1ccc2ccccc2c1 |  | 1.51 µM (active)
29 | CCN1C(=O)N[C@@H](CCc2ccccc2)[C@@H](C(=O)OC)[C@H]1C | -0.327% (inactive) | 
30 | Cc1noc(C)c1S(=O)(=O)N1CCc2nc(-c3ccccc3)c3c(c2C1)CO[C@@H](C)C3 |  | inactive
31 | CC(CCN1CCCCc2nc(C)c(C)cc21)=NO[C@@H](C)CN1CCCCc2nc(C)c(C)cc21 | -2.43% (inactive) | 
32 | COC(=O)[C@H]1O[C@@H](c2cc(OC)c(C)c(OC)c2O)[C@H](C)[C@@H](O)[C@@H]1C | 2.34% (inactive) | 
33 | CC1(OC(=O)c2cnc3ccccc3n2)C(=O)C=C2C=C(C3CC3)OC=C2C1=O (stereo not given) | -1.12% (inactive) | 
34 | CC(=O)OC[C@H]1O[C@H](CC=NO[C@H](C)CN2CCCCc3nc(C)c(C)cc32)C=C[C@@H]1OC(C)=O | -9.51% (inactive) | 
35 | CCN1C(=NCCc2c[nH]c3ccccc23)NC(c2ccccc2)C(C(=O)OC)=C1C (stereo not given) | -7.58% (inactive) | 
36 | COc1ccc(-c2nc3c(c4c2C[C@H](c2ccccc2)OC4)CN(C(=O)c2cccnc2)CC3)c(C)c1 |  | 1.51 µM (active) and 1.69 µM (active)
37 | CC(=O)C1=C(C)N(CC#C[Si](C)(C)C)C(=O)N(C(C)=O)C1c1ccccc1 (stereo not given) | 1.9% (inactive) | 
38 | CCCCc1nc2c(c3c1C[C@H](C)OC3)CN(C(=O)c1ccco1)CC2 | -21% (inactive) | 
39 | COC(=O)N[C@@H](c1cccc(F)c1)C(C(C)=O)C(=O)OC (stereo not given in full) |  | inactive

Assay: qHTS for Inhibitors of Plasmodium falciparum (HB3) proliferation (AID 504318); further: nearly all actives have a fitted effect of over 60% in size;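 on activity change, negative = inhibition: 0% = DMSO vehicle and -100% = artemisinin control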
Settings: P. falciparum HB3 in erythrocytes, SYBR Green DNA, 72 h; series mostly up to 7.21 µM; activity change, negative = inhibition: at the top concentration
Procedure, shortened: as §1

Row | Compound | activity change, negative = inhibition | Potency
40 | C=C(C(C)=O)C(O)c1ccc(Cl)cc1 (stereo not given) | 4.53% (inactive) | 
41 | COc1ccc(COC(=O)NN=C2C[C@@H](O)[C@@H](O)[C@@H]3[C@H]4C(=O)N(Cc5ccc6c(c5)OCO6)C(=O)[C@@H]4CC[C@H]23)cc1 | -12.2% (inactive) | 
42 | COC[C@H]1O[C@@H](c2c(OC)cc(OC)cc2OC)[C@H](OC)[C@@H](OC)[C@H]1OC | -0.227% (inactive) | 
43 | CC(=O)OC[C@H]1O[C@@H](ON=C(C)CCN2CCCCc3nc(C)c(C)cc32)[C@H](OC(C)=O)[C@@H](OC(C)=O)[C@H]1OC(C)=O | -11.9% (inactive) | 
44 | COC(=O)N1C2CC3(C)CC(=O)CC1(C)C3c1ccccc12 (stereo not given) |  | inactive
45 | C=CCOC(=O)N[C@@H](Cc1ccccc1)C(C(=O)OC)=C(C)NCc1ccccc1 | 10.2% (inactive) | 
46 | CCC=CCCC(OC(=O)c1ccc(Br)cc1)C1=CCCCC1=O (stereo not given) | 4.4% (inactive) | 
47 | COC(=O)CC=C[C@@H](C)[C@H](NC(=O)OC)c1ccccc1Br | -3.57% (inactive) | 
48 | CC(C)(C)Nc1oc(-c2ccccc2)nc1-c1ccc(C(F)(F)F)cc1 | -0.0744% (inactive) | 
49 | COC(=O)C(Cc1cc(Br)c(OC)c(Br)c1O)=NO | -6.68% (inactive) | 
50 | CC(C)=NOCc1ccc(-c2cn([C@@H]3COC[C@@H]3O)nn2)cc1 | 3.7% (inactive) | 
51 | COC(=O)[C@@H]1[C@@H](c2ccccc2)NC(=O)N(Cc2ccccc2)[C@@H]1C | 7.33% (inactive) | 
52 | CCCCc1nc2c(c3c1C[C@H](C)OC3)CN(C(=O)Cc1cccs1)CC2 | -7.09% (inactive) | 
53 | CC=CCCN1C=C(C(=O)OCC)C(c2ccccc2)NC1=O (stereo not given) | -0.0044% (inactive) | 
54 | CCOC(=O)CN1C(=O)NC(CCc2ccccc2)C(C(C)=O)=C1C (stereo not given) | 0.365% (inactive) | 
55 | CC1(OC(=O)C2CCCC2)C(=O)C=C2C=C(c3ccsc3)N(c3cccc(C#N)c3)C=C2C1=O (stereo not given) | -15.1% (inactive) | 
56 | CO[C@@H]1c2cc(F)ccc2C(=CCCOC(=O)CC=Cc2ccccc2)[C@H]1C | 1.82% (inactive) | 
57 | CC12C=C(C=Cc3ccc(Br)cc3)C(C)(C1)C(c1ccc(Br)cc1)CC2=O (stereo not given) |  | 1690 nM (active)

Row | Compound | activity change, negative = inhibition | Potency
58 | CC(=O)N1C(=O)NC(C)=C(C#N)C1c1ccccc1 (stereo not given) | -5.3% (inactive) | 
59 | C#CCNC(=O)[C@H]1C=C(OC)C(=O)C[C@H]2c3ccccc3C[C@]12C | -3.78% (inactive) | 
60 | CCN1C(=NCCCOC(C)C)N[C@H](c2ccccc2)[C@H](C(=O)OC)[C@H]1C | 0.543% (inactive) | 
61 | COc1ccc(-c2nc3c(c4c2C[C@H](c2ccccc2)OC4)CN(S(=O)(=O)c2ccc(C)cc2)CC3)c(C)c1 |  | 2130 nM (active)
62 | C=C(C(C)=O)C(O)c1cccc(OC)c1 (stereo not given) | -3.59% (inactive) | 
63 | CC(CCC(=O)OC[C@H]1O[C@H](C#Cc2ccccc2)C=C[C@H]1Oc1ccc(C)cc1)=NOC[C@@H](O)[C@H]1O[C@@H]2OC(C)(C)O[C@H]2[C@@H]1O | -2.33% (inactive) | 
64 | CC(C)CON=C1C[C@@H](O)[C@@H](O)[C@@H]2[C@H]3C(=O)N(C4CCCCC4)C(=O)[C@@H]3CC[C@@H]12 | -7.3% (inactive) | 
65 | CC(C)(C)c1nc(-c2ccccc2)oc1Nc1ccc2ccccc2c1 |  | 2940 nM (active)
66 | CCN1C(=O)N[C@@H](CCc2ccccc2)[C@@H](C(=O)OC)[C@H]1C |  | inactive
67 | Cc1noc(C)c1S(=O)(=O)N1CCc2nc(-c3ccccc3)c3c(c2C1)CO[C@@H](C)C3 | -3.25% (inactive) | 
68 | CC(CCN1CCCCc2nc(C)c(C)cc21)=NO[C@@H](C)CN1CCCCc2nc(C)c(C)cc21 | 1.34% (inactive) | 
69 | COC(=O)[C@H]1O[C@@H](c2cc(OC)c(C)c(OC)c2O)[C@H](C)[C@@H](O)[C@@H]1C | 0.79% (inactive) | 
70 | CC1(OC(=O)c2cnc3ccccc3n2)C(=O)C=C2C=C(C3CC3)OC=C2C1=O (stereo not given) | -7.12% (inactive) | 
71 | CC(=O)OC[C@H]1O[C@H](CC=NO[C@H](C)CN2CCCCc3nc(C)c(C)cc32)C=C[C@@H]1OC(C)=O | 2.47% (inactive) | 
72 | CCN1C(=NCCc2c[nH]c3ccccc23)NC(c2ccccc2)C(C(=O)OC)=C1C (stereo not given) | -7.29% (inactive) | 
73 | CC(=O)C1=C(C)N(CC#C[Si](C)(C)C)C(=O)N(C(C)=O)C1c1ccccc1 (stereo not given) | -1.21% (inactive) | 
74 | CCCCc1nc2c(c3c1C[C@H](C)OC3)CN(C(=O)c1ccco1)CC2 |  | inactive
75 | COC(=O)N[C@@H](c1cccc(F)c1)C(C(C)=O)C(=O)OC (stereo not given in full) | -2.4% (inactive) | 
